Experimental data from PubChem BioAssay (NCI).
Compounds without any hit were thinned out: in the full panel of roughly 83,000, 20% have a hit.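 The endpoint reported here, percent growth, reads 100 for growth as untreated, 0 for no net growth and -100 for all cells dead.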 The source made the active and inactive calls. Rule for the calls: active = growth percent below 10; inactive = the rest.

These compounds were tested on ACHN renal (assay: NCI-60 one-dose screen, 48 h (100 = growth as untreated, 0 = no growth, -100 = all killed)). Conditions: 10 µM unless noted.

Row | Structure (SMILES) | growth
1 | O=C(NNc1nc2cc(C(F)(F)F)ccc2n2cccc12)c1cnccn1 | -97.5% (active)
2 | Cc1cccc(NC(=O)[C@]23CCC(C)(C)CC2C2=CCC4[C@@]5(C)C[C@@H](O)[C@H](O)[C@@](C)(CO)C5CC[C@@]4(C)[C@]2(C)CC3)c1 (stereo partly specified) | 1.52% (active)
3 | CCCCSc1nc(NCCc2c[nH]c3ccccc23)c(C#N)c(-c2ccc(F)cc2)n1 | 71.9% (inactive)
4 | COc1ccc(-c2ccnc(SCc3cc4cc(Cl)ccc4[nH]c3=O)n2)cc1 | 55% (inactive)
5 | O=c1[nH]c2ccccc2cc1CSc1nccc(-c2ccc3ccccc3c2)n1 | 95.8% (inactive)
6 | CCCCCCCCc1ccc(S(=O)(=O)Nc2ccc(CC)cc2C(=O)O)cc1 | 96% (inactive)
7 | COc1cc(OC)c2c3nc4cc(C)c(C)cc4nc3n(CCN(C)C)c2c1 | 47.3% (inactive)
8 | N#Cc1c(-c2cccc(O)c2O)cc(-c2ccc3ccccc3c2)[nH]c1=O | 56.4% (inactive)
9 | O=c1[nH]n(C(=S)N/N=C/c2ccccc2Cl)c(=O)c2ccccc12 | 5.27% (active)
10 | COc1ccc(C(=O)/C=C/c2cccc(Cl)c2Cl)cc1S(N)(=O)=O | -82.4% (active)
11 | COc1ccc(C(=O)/C=C/c2cccnc2)cc1S(N)(=O)=O | 50.7% (inactive)
12 | Cc1cc2nc3c4ccccc4n(CC4=NCCN4)c3nc2cc1C | -100% (active)
13 | CCCCCCCCc1ccc(C(=O)Nc2cccc(P(=O)(O)O)c2)cc1 | 110% (inactive)
14 | Cc1cc2nc3c([nH]c2cc1C)c1ccc(=O)cc1n3CCN(C)C | 20.4% (inactive)
15 | O=C(c1ccc(Cl)cc1)c1ccc(OCCCN2CCN(c3ccncc3)CC2)cc1 | 74% (inactive)
16 | CCCCSc1nc(NCCc2c[nH]c3ccccc23)c(C#N)c(-c2ccccc2)n1 | 43.2% (inactive)
17 | O=C1N/C(=N\c2nccs2)S/C1=C\C=C/c1ccccc1 | 23.5% (inactive)
18 | CC(=O)OC[C@@]1(C)C2CC[C@]3(C)C(CC=C4C5CC(C)(C)CC[C@]5(C(=O)Nc5cccc(C)c5)CC[C@]43C)[C@@]2(C)C[C@@H](OC(C)=O)[C@@H]1OC(C)=O (stereo partly specified) | 38.8% (inactive)
19 | COc1ccc(C(SCCNCc2cc(N(C)C)ccn2)(c2ccccc2)c2ccccc2)cc1 | 20.3% (inactive)

Row | Structure (SMILES) | growth
20 | O=c1onc(-c2cc3ccccc3nc2Cl)n1-c1cccc2ccccc12 | 50.4% (inactive)
21 | COc1ccc(C2=NN(c3ccccc3)C(c3ccc(OCc4ccccc4)c(OC)c3)C2)cc1OC (stereo unspecified) | 99.4% (inactive)
22 | Nc1n[nH]c2cccc(C#Cc3cccc(NC(=O)c4cccc(Cl)c4)c3)c12 | 18.2% (inactive)
23 | O=C(Cn1c2c(sc1=O)[C@H]1[C@@H](O)[C@@H](O)[C@H](O)[C@@H]1CS2)N1CCOCC1 | 102% (inactive)
24 | CC(=O)Nc1cccc(Nc2nc(N[C@H]3CCCc4ccccc43)c3ccccc3n2)c1 | 102% (inactive)
25 | N/C(=N\c1nc2ccccc2s1)NC(=O)NCCCCCCO | 39.5% (inactive)
26 | COc1ccc2c(c1)C(=N/N=C(\C)c1ccc(OC)c(S(N)(=O)=O)c1)C(=O)N2 | 101% (inactive)
27 | CCCSc1nc(NCCc2c[nH]c3ccccc23)c(C#N)c(-c2ccc(F)cc2)n1 | 59.2% (inactive)
28 | O=c1[nH]c2ccccc2cc1CSc1cccc(Nc2nccc(-c3ccc4ccccc4c3)n2)c1 | 95.5% (inactive)
29 | CCN(CC)c1ccnc(CNCCSC(c2ccccc2)(c2ccccc2)c2ccc(C)cc2)c1 | -53% (active)
30 | CN(C)CCn1c2ccccc2c2nc3cc(C(F)(F)F)ccc3nc21 | 13.5% (inactive)
31 | CC1(C)CC[C@]2(C(=O)Nc3ccc(Br)cc3)CC[C@]3(C)C(=CCC4[C@@]5(C)C[C@@H](O)[C@H](O)[C@@](C)(CO)C5CC[C@]43C)C2C1 (stereo partly specified) | 17.7% (inactive)
32 | CCC(C)(C)c1ccc(OCCCCCCN2CCN(c3ccncc3)CC2)cc1 | 48.3% (inactive)
33 | COc1ccc(C(=O)/C=C/c2ccc(Cl)c(Cl)c2)cc1S(N)(=O)=O | -69.7% (active)
34 | Cc1cc(N=C2NC(=O)CS2)n[nH]1 | 102% (inactive)
35 | Cc1ccc(C(=O)CSc2nc3ccc(F)cc3c(=O)n2-c2ccc(Cl)cc2)cc1 | 33.3% (inactive)
36 | COc1ccc(C(=O)/C=C/c2cccc(Br)c2)cc1S(N)(=O)=O | -95.2% (active)
37 | Cc1sc(C(NC(=O)OCCn2c([N+](=O)[O-])cnc2C)C(F)(F)Cl)nc1-c1ccc(OC(F)(F)F)cc1 (stereo unspecified) | -98.5% (active)
38 | COc1ccc(NC(=O)Cn2c3c(sc2=O)[C@H]2[C@@H](O)[C@@H](O)[C@H](O)[C@@H]2CS3)cc1 | 96.6% (inactive)

The compounds below were run on CAKI-1 renal in the same assay as above. Conditions: 10 µM unless noted.

Row | Structure (SMILES) | growth
39 | O=C(NNc1nc2cc(C(F)(F)F)ccc2n2cccc12)c1cnccn1 | -87.6% (active)
40 | Cc1cccc(NC(=O)[C@]23CCC(C)(C)CC2C2=CCC4[C@@]5(C)C[C@@H](O)[C@H](O)[C@@](C)(CO)C5CC[C@@]4(C)[C@]2(C)CC3)c1 (stereo partly specified) | 22.8% (inactive)
41 | CCCCSc1nc(NCCc2c[nH]c3ccccc23)c(C#N)c(-c2ccc(F)cc2)n1 | 48.2% (inactive)
42 | COc1ccc(-c2ccnc(SCc3cc4cc(Cl)ccc4[nH]c3=O)n2)cc1 | 26.2% (inactive)
43 | O=c1[nH]c2ccccc2cc1CSc1nccc(-c2ccc3ccccc3c2)n1 | 56.6% (inactive)
44 | CCCCCCCCc1ccc(S(=O)(=O)Nc2ccc(CC)cc2C(=O)O)cc1 | 89% (inactive)
45 | COc1cc(OC)c2c3nc4cc(C)c(C)cc4nc3n(CCN(C)C)c2c1 | 50.5% (inactive)
46 | N#Cc1c(-c2cccc(O)c2O)cc(-c2ccc3ccccc3c2)[nH]c1=O | 75.6% (inactive)
47 | O=c1[nH]n(C(=S)N/N=C/c2ccccc2Cl)c(=O)c2ccccc12 | 27.5% (inactive)
48 | COc1ccc(C(=O)/C=C/c2cccc(Cl)c2Cl)cc1S(N)(=O)=O | -5.88% (active)
49 | COc1ccc(C(=O)/C=C/c2cccnc2)cc1S(N)(=O)=O | 52.6% (inactive)
50 | Cc1cc2nc3c4ccccc4n(CC4=NCCN4)c3nc2cc1C | -70% (active)
51 | CCCCCCCCc1ccc(C(=O)Nc2cccc(P(=O)(O)O)c2)cc1 | 93.6% (inactive)
52 | Cc1cc2nc3c([nH]c2cc1C)c1ccc(=O)cc1n3CCN(C)C | 19.9% (inactive)
53 | O=C(c1ccc(Cl)cc1)c1ccc(OCCCN2CCN(c3ccncc3)CC2)cc1 | 56.7% (inactive)
54 | CCCCSc1nc(NCCc2c[nH]c3ccccc23)c(C#N)c(-c2ccccc2)n1 | 35.2% (inactive)
55 | O=C1N/C(=N\c2nccs2)S/C1=C\C=C/c1ccccc1 | 35.1% (inactive)
56 | CC(=O)OC[C@@]1(C)C2CC[C@]3(C)C(CC=C4C5CC(C)(C)CC[C@]5(C(=O)Nc5cccc(C)c5)CC[C@]43C)[C@@]2(C)C[C@@H](OC(C)=O)[C@@H]1OC(C)=O (stereo partly specified) | 42.2% (inactive)
57 | COc1ccc(C(SCCNCc2cc(N(C)C)ccn2)(c2ccccc2)c2ccccc2)cc1 | 11.3% (inactive)

Row | Structure (SMILES) | growth
58 | O=c1onc(-c2cc3ccccc3nc2Cl)n1-c1cccc2ccccc12 | 29.1% (inactive)
59 | COc1ccc(C2=NN(c3ccccc3)C(c3ccc(OCc4ccccc4)c(OC)c3)C2)cc1OC (stereo unspecified) | 88.7% (inactive)
60 | Nc1n[nH]c2cccc(C#Cc3cccc(NC(=O)c4cccc(Cl)c4)c3)c12 | 18.8% (inactive)
61 | O=C(Cn1c2c(sc1=O)[C@H]1[C@@H](O)[C@@H](O)[C@H](O)[C@@H]1CS2)N1CCOCC1 | 94.7% (inactive)
62 | CC(=O)Nc1cccc(Nc2nc(N[C@H]3CCCc4ccccc43)c3ccccc3n2)c1 | 89.5% (inactive)
63 | N/C(=N\c1nc2ccccc2s1)NC(=O)NCCCCCCO | 32% (inactive)
64 | COc1ccc2c(c1)C(=N/N=C(\C)c1ccc(OC)c(S(N)(=O)=O)c1)C(=O)N2 | 79.5% (inactive)
65 | CCCSc1nc(NCCc2c[nH]c3ccccc23)c(C#N)c(-c2ccc(F)cc2)n1 | 52.3% (inactive)
66 | O=c1[nH]c2ccccc2cc1CSc1cccc(Nc2nccc(-c3ccc4ccccc4c3)n2)c1 | 81.2% (inactive)
67 | CCN(CC)c1ccnc(CNCCSC(c2ccccc2)(c2ccccc2)c2ccc(C)cc2)c1 | -92.3% (active)
68 | CN(C)CCn1c2ccccc2c2nc3cc(C(F)(F)F)ccc3nc21 | 11% (inactive)
69 | CC1(C)CC[C@]2(C(=O)Nc3ccc(Br)cc3)CC[C@]3(C)C(=CCC4[C@@]5(C)C[C@@H](O)[C@H](O)[C@@](C)(CO)C5CC[C@]43C)C2C1 (stereo partly specified) | 20.6% (inactive)
70 | CCC(C)(C)c1ccc(OCCCCCCN2CCN(c3ccncc3)CC2)cc1 | 17.5% (inactive)
71 | COc1ccc(C(=O)/C=C/c2ccc(Cl)c(Cl)c2)cc1S(N)(=O)=O | -7.4% (active)
72 | Cc1cc(N=C2NC(=O)CS2)n[nH]1 | 95.9% (inactive)
73 | Cc1ccc(C(=O)CSc2nc3ccc(F)cc3c(=O)n2-c2ccc(Cl)cc2)cc1 | 10.1% (inactive)
74 | COc1ccc(C(=O)/C=C/c2cccc(Br)c2)cc1S(N)(=O)=O | -79.9% (active)
75 | Cc1sc(C(NC(=O)OCCn2c([N+](=O)[O-])cnc2C)C(F)(F)Cl)nc1-c1ccc(OC(F)(F)F)cc1 (stereo unspecified) | -76.6% (active)
76 | COc1ccc(NC(=O)Cn2c3c(sc2=O)[C@H]2[C@@H](O)[C@@H](O)[C@H](O)[C@@H]2CS3)cc1 | 97.2% (inactive)
